Assay results published in PubChem BioAssay (Tox21).
Several values for one entry are separate records, joined by “and”; a condition that tells them apart may be missing. Identical values can stand only once. Results filed as inconclusive are left out. Entries that show only a call come without a potency. Activity calls are given as the source filed them. Unless noted, calls follow the shape of the dose curve; as a rule, active = well fitted curve in the direction sought with a large enough effect in the repeat runs; inconclusive = weak or mixed curves; inactive = no such curve, though single readings can be large; an effect the other way counts as inactive or inconclusive.

Experiment: qHTS assay for small molecule disruptors of the mitochondrial membrane potential - cell viability (AID 720634; calls by dose curve; also: nearly all actives have a fitted effect of over 20% in size; also: potency is read from the fitted curve at half-maximal effect;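 as to activity change, negative = cytotoxicity: human HepG2 liver cancer cells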)
Settings: HepG2 viability, ATP luminescence (CellTiter-Glo), 1 h; series mostly up to 83.2 µM; activity change, negative = cytotoxicity: at the top concentration
How it was run: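 Cells: HepG2, 2,000/well, attached overnight. Compound 1 hr, 37 C/5% CO2. +m-MPI dye, +CellTiter-Glo 30 min RT. Readout: luminescence (ATP).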
In the case of O=C(O)c1cc(C(=O)O)cc(S(=O)(=O)O)c1, the Potency is reported as “inactive”. For CC1CCC(C(C)C)C(O)C1 (stereo not given), the Potency was “inactive”. In the case of CCCCCCCCC/C=C/CC1CC(=O)OC1=O (stereo not given), the Potency is reported as “inactive”. In the case of CCCCCC1=CCCC1=O, the Potency is reported as “inactive”. In the case of O=C(O)c1ccccc1C(c1ccc(O)cc1)c1ccc(O)cc1, the “activity change, negative = cytotoxicity” value is reported as 11.2% (inactive). For CCCCC(CC)COC(=O)CCCCC(=O)OCC(CC)CCCC (stereo not given), the Potency was “inactive”. With COCCCOc1ccnc(CS(=O)c2nc3ccccc3[nH]2)c1C (stereo not given) the Potency was “inactive”. With CCCCCC/C(C=O)=C\c1ccccc1 the Potency was “inactive”. In the case of O=C(O)CCCC[C@@H]1SC[C@@H]2NC(=O)N[C@@H]21, the Potency is reported as “inactive”. With Cc1cccnc1 the Potency was “inactive”. For CC[C@H](C)C(=O)O[C@H]1C[C@@H](C)C=C2C=C[C@H](C)[C@H](CC[C@@H]3C[C@@H](O)CC(=O)O3)[C@H]21, the “activity change, negative = cytotoxicity” value was -17.6% (inactive). With NNc1nncc2ccccc12 the Potency was “inactive”. For O=[N+]([O-])c1ccc(/C=C/c2ccc([N+](=O)[O-])cc2S(=O)(=O)O)c(S(=O)(=O)O)c1, the Potency was “inactive”. With CCCSc1ccc2nc(NC(=O)OC)[nH]c2c1 the Potency was “inactive”. With CC(=O)Nc1ccccc1 the Potency was “inactive”. With Cc1occc(=O)c1O the Potency was “inactive”. For CC1=CC(=O)NS(=O)(=O)O1, the Potency was “inactive”. In the case of OCC(CO)(CBr)CBr, the Potency is reported as “inactive”. With CCCCCCCCCCCCOCCO the “activity change, negative = cytotoxicity” value was -14% (inactive). For O=C(O)[C@H](O)[C@@H](O)[C@H](O)[C@H](O)CO, the Potency was “inactive”. For COc1ccc(NC(C)=O)cc1N, the Potency was “inactive”. In the case of CCCCCOC(C)=O, the Potency is reported as “inactive”. For CC(C)c1ccc(S(=O)(=O)O)cc1, the Potency was “inactive”. In the case of O=C(O)CCCCCCCCCCC(=O)O, the Potency is reported as “inactive”. In the case of C#C[C@]1(O)CC[C@H]2[C@@H]3CCC4=CC(=O)CC[C@@H]4[C@H]3CC[C@@]21C, the Potency is reported as “inactive”. In the case of CC(=O)CC(=O)Nc1ccccc1, the Potency is reported as “inactive”. In the case of O=C(Oc1ccccc1)c1ccccc1, the Potency is reported as “inactive”. For Cc1ccc2oc(=O)ccc2c1, the Potency was “inactive”. For CC(c1cc2ccccc2s1)N(O)C(N)=O (stereo not given), the Potency was 27.3 µM (active). With CCCCC(CC)COC(=O)C(C#N)=C(c1ccccc1)c1ccccc1 (stereo not given) the Potency was 15.4 µM (active). With CCN(CC)c1ccc(C(=O)c2ccccc2C(=O)O)c(O)c1 the Potency was “inactive”. In the case of OCc1cccnc1, the Potency is reported as “inactive”. For CCc1ccc(CCOc2ccc(CC3SC(=O)NC3=O)cc2)nc1 (stereo not given), the “activity change, negative = cytotoxicity” value was -0.709% (inactive). In the case of COc1ccc2cc([C@H](C)C(=O)O)ccc2c1, the “activity change, negative = cytotoxicity” value is reported as 15% (inactive). With COS(C)(=O)=O the Potency was “inactive”.

Experiment: qHTS assay for small molecule disruptors of the mitochondrial membrane potential (AID 720635); also: potency is read from the fitted curve at half-maximal effect
Settings: HepG2 mitochondrial membrane potential, Mito-MPS dye ratio; series mostly up to 83.2 µM; ratio activity, negative = MMP loss: at the top concentration
How it was run: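 HepG2 cells (2,000/well) attached overnight at 37C, then took compound for 1 hr at 37C, 5% CO2. Mito-MPS dye was added for 30 min; fluorescence was read at 490/535 nm (monomers) and 540/590 nm (aggregates).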
With O=C(O)c1cc(C(=O)O)cc(S(=O)(=O)O)c1 the “ratio activity, negative = MMP loss” value was -9.53% [at 95.3 µM] (inactive). In the case of CC1CCC(C(C)C)C(O)C1 (stereo not given), the “ratio activity, negative = MMP loss” value is reported as 11.2% (inactive). In the case of CCCCCC1=CCCC1=O, the “ratio activity, negative = MMP loss” value is reported as -2.99% (inactive). With CCCCCC/C(C=O)=C\c1ccccc1 the “ratio activity, negative = MMP loss” value was -10.2% [at 95.3 µM] (inactive). For O=C(O)CCCC[C@@H]1SC[C@@H]2NC(=O)N[C@@H]21, the “ratio activity, negative = MMP loss” value was -8.36% (inactive). With C=C(C)C(=O)Nc1ccc(Cl)c(Cl)c1 the Potency was 19.5 µM (active) and 30.5 µM (active). For Cc1cccnc1, the Potency was “inactive”. With CC[C@H](C)C(=O)O[C@H]1C[C@@H](C)C=C2C=C[C@H](C)[C@H](CC[C@@H]3C[C@@H](O)CC(=O)O3)[C@H]21 the Potency was 18.8 µM (active) and 62 µM (active) and 60.8 µM (active). With O=[N+]([O-])c1ccc(/C=C/c2ccc([N+](=O)[O-])cc2S(=O)(=O)O)c(S(=O)(=O)O)c1 the Potency was “inactive”. In the case of CCCSc1ccc2nc(NC(=O)OC)[nH]c2c1, the Potency is reported as 4.52 µM (active) and 12.2 µM (active). For Cc1occc(=O)c1O, the Potency was “inactive”. In the case of CC1=CC(=O)NS(=O)(=O)O1, the Potency is reported as “inactive”. For OCC(CO)(CBr)CBr, the Potency was “inactive”. With O=C(O)[C@H](O)[C@@H](O)[C@H](O)[C@H](O)CO the Potency was “inactive”. In the case of COc1ccc(NC(C)=O)cc1N, the Potency is reported as “inactive”. For CCCCCOC(C)=O, the “ratio activity, negative = MMP loss” value was 16.4% [at 95.3 µM] (inactive). In the case of CC(C)c1ccc(S(=O)(=O)O)cc1, the “ratio activity, negative = MMP loss” value is reported as -3.22% (inactive). In the case of O=C(O)CCCCCCCCCCC(=O)O, the “ratio activity, negative = MMP loss” value is reported as -12.4% (inactive). With C#C[C@]1(O)CC[C@H]2[C@@H]3CCC4=CC(=O)CC[C@@H]4[C@H]3CC[C@@]21C the “ratio activity, negative = MMP loss” value was 7.04% (inactive). With CC(=O)CC(=O)Nc1ccccc1 the Potency was “inactive”. In the case of O=C(Oc1ccccc1)c1ccccc1, the Potency is reported as “inactive”. With Cc1ccc2oc(=O)ccc2c1 the “ratio activity, negative = MMP loss” value was 0.551% [at 95.3 µM] (inactive). With CC(c1cc2ccccc2s1)N(O)C(N)=O (stereo not given) the “ratio activity, negative = MMP loss” value was -5.25% (inactive). For CCCCC(CC)COC(=O)C(C#N)=C(c1ccccc1)c1ccccc1 (stereo not given), the Potency was 27.3 µM (active). With COc1ccc2cc([C@H](C)C(=O)O)ccc2c1 the “ratio activity, negative = MMP loss” value was 8.38% [at 39.1 µM] (inactive). For COS(C)(=O)=O, the “ratio activity, negative = MMP loss” value was 7.91% [at 95.3 µM] (inactive).

Experiment: qHTS assay to test for compound auto fluorescence at 590 nm (red) in HepG2 cells (AID 720674)
Settings: HepG2 autofluorescence, red 540/590 nm, 1 h; series mostly up to 91.3 µM; fluorescence, relative to Rose Bengal: at the top concentration
How it was run: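 Intrinsic compound fluorescence in the red window (Ex/Em 540/590 nm) is measured in attached HepG2 cells exposed for 1 hr, DMSO vehicle as baseline, benchmarked to Rose Bengal sodium.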
With O=C(O)c1cc(C(=O)O)cc(S(=O)(=O)O)c1 the outcome was “inactive”. In the case of CC1CCC(C(C)C)C(O)C1 (stereo not given), the outcome is reported as “inactive”. For CCCCCCCCC/C=C/CC1CC(=O)OC1=O (stereo not given), the outcome was “inactive”. With CCCCCC1=CCCC1=O the outcome was “inactive”. For O=C(O)c1ccccc1C(c1ccc(O)cc1)c1ccc(O)cc1, the “fluorescence, relative to Rose Bengal” value was -0.0889% (inactive). For CCCCC(CC)COC(=O)CCCCC(=O)OCC(CC)CCCC (stereo not given), the outcome was “inactive”. With COCCCOc1ccnc(CS(=O)c2nc3ccccc3[nH]2)c1C (stereo not given) the outcome was “inactive”. With CCCCCC/C(C=O)=C\c1ccccc1 the outcome was “inactive”. For O=C(O)CCCC[C@@H]1SC[C@@H]2NC(=O)N[C@@H]21, the outcome was “inactive”. With C=C(C)C(=O)Nc1ccc(Cl)c(Cl)c1 the outcome was “inactive”. In the case of Cc1cccnc1, the outcome is reported as “inactive”. In the case of CC[C@H](C)C(=O)O[C@H]1C[C@@H](C)C=C2C=C[C@H](C)[C@H](CC[C@@H]3C[C@@H](O)CC(=O)O3)[C@H]21, the outcome is reported as “inactive”. For NNc1nncc2ccccc12, the outcome was “inactive”. With O=[N+]([O-])c1ccc(/C=C/c2ccc([N+](=O)[O-])cc2S(=O)(=O)O)c(S(=O)(=O)O)c1 the outcome was “inactive”. With CCCSc1ccc2nc(NC(=O)OC)[nH]c2c1 the outcome was “inactive”. With CC(=O)Nc1ccccc1 the outcome was “inactive”. In the case of Cc1occc(=O)c1O, the outcome is reported as “inactive”. For CC1=CC(=O)NS(=O)(=O)O1, the outcome was “inactive”. With OCC(CO)(CBr)CBr the outcome was “inactive”. In the case of CCCCCCCCCCCCOCCO, the “fluorescence, relative to Rose Bengal” value is reported as -0.0034% (inactive). With O=C(O)[C@H](O)[C@@H](O)[C@H](O)[C@H](O)CO the outcome was “inactive”. For COc1ccc(NC(C)=O)cc1N, the outcome was “inactive”. With CCCCCOC(C)=O the outcome was “inactive”. For OC[C@H]1O[C@@](CO)(O[C@H]2O[C@H](CO)[C@@H](O)[C@H](O)[C@H]2O)[C@@H](O)[C@@H]1O, the outcome was “inactive”. For CC(C)c1ccc(S(=O)(=O)O)cc1, the outcome was “inactive”. With O=C(O)CCCCCCCCCCC(=O)O the outcome was “inactive”. In the case of CCN(CC)CCCC(C)Nc1ccnc2cc(Cl)ccc12 (stereo not given), the outcome is reported as “inactive”. In the case of C#C[C@]1(O)CC[C@H]2[C@@H]3CCC4=CC(=O)CC[C@@H]4[C@H]3CC[C@@]21C, the outcome is reported as “inactive”. For CC(=O)CC(=O)Nc1ccccc1, the outcome was “inactive”. In the case of O=C(Oc1ccccc1)c1ccccc1, the outcome is reported as “inactive”. In the case of Cc1ccc2oc(=O)ccc2c1, the outcome is reported as “inactive”. For CC(c1cc2ccccc2s1)N(O)C(N)=O (stereo not given), the outcome was “inactive”. In the case of CCCCC(CC)COC(=O)C(C#N)=C(c1ccccc1)c1ccccc1 (stereo not given), the outcome is reported as “inactive”. In the case of CCN(CC)c1ccc(C(=O)c2ccccc2C(=O)O)c(O)c1, the outcome is reported as “inactive”. In the case of OCc1cccnc1, the outcome is reported as “inactive”. For CCc1ccc(CCOc2ccc(CC3SC(=O)NC3=O)cc2)nc1 (stereo not given), the outcome was “inactive”. In the case of COc1ccc2cc([C@H](C)C(=O)O)ccc2c1, the outcome is reported as “inactive”. For CC1=CCC2CC1C2(C)C (stereo not given), the outcome was “inactive”. In the case of COS(C)(=O)=O, the outcome is reported as “inactive”.
